Values without a mark were called inactive. The source made the active and inactive calls. Calls follow the shape of the dose curve; as a rule, active = well fitted curve in the direction sought with a large enough effect (not every such curve was filed as active); inconclusive = small, poorly fitted or top-dose-only effect, or effect the other way, or another doubt; inactive = no such curve, though single readings can be large or run the other way.
target: Pyruvate kinase PKM (Homo sapiens) (UniProt P14618); test: qHTS Assay for Activators of Human Muscle Pyruvate Kinase (AID 954); settings: purified human muscle pyruvate kinase, luciferase-coupled luminescence, 1 h; series mostly up to 57.5 µM; activity change, negative = inhibition: at the top concentration;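 also: 0% = uninhibited enzyme and -100% = no enzyme or full thiadiazolimine inhibition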
Outline: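 Compound pinned into substrate mix (0.5 mM PEP, 0.1 mM ADP), then 0.1 nM PKM2 added; 1 h, RT. Stop/detection luciferase reagent added, luminescence read. Normalized to no-inhibition and no-enzyme or reference-inhibitor controls.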

Chain of Pyruvate kinase PKM (Homo sapiens) (P14618 whole entry, looked up): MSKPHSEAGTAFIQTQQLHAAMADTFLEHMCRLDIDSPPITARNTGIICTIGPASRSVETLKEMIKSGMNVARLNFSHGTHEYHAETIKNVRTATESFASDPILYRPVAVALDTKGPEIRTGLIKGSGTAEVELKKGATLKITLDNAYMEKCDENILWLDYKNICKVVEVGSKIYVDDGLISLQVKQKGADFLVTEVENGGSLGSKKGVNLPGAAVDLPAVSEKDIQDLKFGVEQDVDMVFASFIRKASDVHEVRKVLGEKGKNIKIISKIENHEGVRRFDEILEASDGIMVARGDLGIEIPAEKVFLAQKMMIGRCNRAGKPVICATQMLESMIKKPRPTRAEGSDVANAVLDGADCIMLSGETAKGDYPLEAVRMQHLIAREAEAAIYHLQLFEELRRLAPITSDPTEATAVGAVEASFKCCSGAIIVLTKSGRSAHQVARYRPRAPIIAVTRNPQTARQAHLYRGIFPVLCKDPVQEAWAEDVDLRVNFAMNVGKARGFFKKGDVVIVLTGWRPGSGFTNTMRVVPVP

Question: c1cc(CN2CCCCC2)cc(OCCCNc2nc3ccccc3s2)c1 was tested. Which “activity change, negative = inhibition” value did it give?
Answer: -11.5%

Question: Which “activity change, negative = inhibition” value does the source give for C#CCN(C)CCCOc1ccc(Cl)cc1Cl here?
Answer: -14%

Question: With COc1cc2c(cc1OC)-c1cc(=Nc3c(C)cc(C)cc3C)n(C)c(=O)n1CC2 as the compound, how does the “activity change, negative = inhibition” value read?
Answer: -28.1%

Question: Which “activity change, negative = inhibition” value does the source give for Cc1nc2sccn2c(=O)c1CCN1CCC(=C(c2ccc(F)cc2)c2ccc(F)cc2)CC1 here?
Answer: -21.2%

Question: With CCn1nc(C(=O)O)c(=O)c2cc3c(cc21)OCO3 as the compound, how does the “activity change, negative = inhibition” value read?
Answer: -21.9%

Question: For CCc1c(C)[nH]c2c1C(=O)C(CN1CCOCC1)CC2 (centres undefined), which “activity change, negative = inhibition” value is on record?
Answer: -7.11%

Question: With CN/C(=C\[N+](=O)[O-])NCCSCc1ccc(CN(C)C)o1 as the compound, how does the “activity change, negative = inhibition” value read?
Answer: -14.4%

Question: With CCCOc1ccccc1-c1nc2n[nH]nc2c(=O)[nH]1 as the compound, how does the “activity change, negative = inhibition” value read?
Answer: -22.9%

Question: How did the “activity change, negative = inhibition” value turn out when N[C@@H](COP(=O)(O)O)C(=O)O was run?
Answer: -8.32%

Question: How did the “activity change, negative = inhibition” value turn out when C[N+](C)(C)CCCCCCCCCC[N+](C)(C)C was run?
Answer: -5.01%

Question: For CC(=O)Oc1cc(C(C)C)c(OCCN(C)C)cc1C, which “activity change, negative = inhibition” value is on record?
Answer: -28.5%

Question: For CCCC(C(=O)OCCN(CC)CC)(c1ccccc1)c1ccccc1, which “activity change, negative = inhibition” value is on record?
Answer: -1.47%

Question: Which “activity change, negative = inhibition” value does the source give for CC1=NS(=O)(=O)c2cc(Cl)ccc2N1 here?
Answer: -9.55%

Question: Which “activity change, negative = inhibition” value does the source give for C[C@]12CCC(=O)C=C1CC[C@@H]1[C@@H]2C(=O)C[C@@]2(C)[C@H]1CC[C@]2(O)C(=O)CO here?
Answer: -5.66%

Question: For Cc1ccc(S(=O)(=O)NC(=O)NN2CCCCCC2)cc1, which “activity change, negative = inhibition” value is on record?
Answer: -17.9%

Question: O=C(CCNNC(=O)c1ccncc1)NCc1ccccc1 was tested. Which “activity change, negative = inhibition” value did it give?
Answer: -19.3%

Question: For CC(C)[N+](C)(CCOC(=O)C1c2ccccc2Oc2ccccc21)C(C)C, which “activity change, negative = inhibition” value is on record?
Answer: -21.9%

Question: How did the “activity change, negative = inhibition” value turn out when CC1=C(C)C(=O)C(CCCCC#CCCCC#CCO)=C(C)C1=O was run?
Answer: -13.6%

Question: Which “activity change, negative = inhibition” value does the source give for CCC(=O)c1ccc2c(c1)N(CCCN(C)C)c1ccccc1S2 here?
Answer: -11.2%

Question: Which “activity change, negative = inhibition” value does the source give for Cc1nc2ccccn2c(=O)c1CCN1CCC(C(=O)c2ccc(F)cc2)CC1 here?
Answer: -18.5%

Question: OCCN1CCN(CCCN2c3ccccc3C=Cc3ccccc32)CC1 was tested. Which outcome did it give?
Answer: inactive

Question: How did the “activity change, negative = inhibition” value turn out when CN1CCN(C2=Nc3ccccc3Oc3ccc(Cl)cc32)CC1 was run?
Answer: -3.46%

Question: With C[C@]12CCC(=O)C=C1CC[C@@H]1[C@@H]2CC[C@@]2(C)[C@H]1CC[C@]2(O)C(=O)CO as the compound, how does the “activity change, negative = inhibition” value read?
Answer: 7.91%

Question: For C(=C\c1ccccc1)/CN1CCN(C(c2ccccc2)c2ccccc2)CC1, which “activity change, negative = inhibition” value is on record?
Answer: 2.43%

Question: With O=C(O)CN(CCOCCOCCN(CC(=O)O)CC(=O)O)CC(=O)O as the compound, how does the “activity change, negative = inhibition” value read?
Answer: -4.87%

Question: Which “activity change, negative = inhibition” value does the source give for CN(C(=O)CCCOc1ccc2[nH]c(=O)ccc2c1)C1CCCCC1 here?
Answer: -24.2%

Question: For CN(C)CCN(Cc1cccs1)c1ccccn1, which “activity change, negative = inhibition” value is on record?
Answer: -29.4%

Question: With COCC(=O)O[C@]1(CCN(C)CCCc2nc3ccccc3[nH]2)CCc2cc(F)ccc2[C@@H]1C(C)C as the compound, how does the “activity change, negative = inhibition” value read?
Answer: -4.25%

Question: For C[N+](C)(C)CCOC(N)=O, which “activity change, negative = inhibition” value is on record?
Answer: -5.71%
